# The list is a sample of the results.
# aSyn UTR act: Activators via SNCA 5'UTR binding, MLPCN; alpha-synuclein 5'UTR reporter, activators screen; activity score, % (tested at 7.5 µM), hits read low; 300,000 tested, 7.1% active; AID 1814; in the data active = activity score below about -60%
# An asterisk follows results filed as active.
SMILES,aSyn UTR act
CC1CCN(CCc2nc3cc(NC(=O)Nc4ccccc4)ccc3n2C)CC1,-84*
CCCCN(CC)CCNC(=O)c1cc2c(=O)n(CC)c3ccccc3c2s1,-274*
O=C1CC(/C=C/c2ccc(Cl)cc2)=Nc2ccccc2N1,-226*
CC(C)CC1NC(=O)N(CC(=O)c2ccc3c(c2)OCCO3)C1=O (stereo unspecified),-115*
CN(C)c1ccc(/C=C/C(=O)c2cc(Cl)ccc2O)cc1,-96*
COc1ccccc1C(=O)Nc1ccc(N2CCN(S(C)(=O)=O)CC2)cc1,-76*
O=C(Nc1ccc2oc(=O)ccc2c1)c1ccco1,-75*
COc1ccc(NC(=O)C/C(C)=N/NC(=O)c2ccccn2)c(OC)c1,-107*
Cc1ccc(OCC(=O)c2cc(C)n(-c3ccccc3)c2C)c([N+](=O)[O-])n1,68
N#CC1CC(c2ccccc2)=NN1c1ccccc1[N+](=O)[O-] (stereo unspecified),-95*
Cc1nn(-c2ccccc2)c(N)c1N=Nc1ccc2ccccc2c1,-242*
CCOC(=O)c1csc(NC(=O)c2cccs2)n1,-109*
COc1cc2ccccc2cc1C(=O)NCC(c1cccs1)N(C)C (stereo unspecified),-106*
Cc1csc(NC(=O)c2ccc3c(=O)n4c(nc3c2)CCCCC4)n1,-139*
O=C(/C=C/c1ccccc1)CC(=O)c1ccccc1O,-201*
CCc1c(C(=O)Nc2ccc(OC)cc2)[nH]c(C)c1C(C)=O,-93*
O=C(NNC(=O)c1cccs1)c1ccc(Br)cc1,-78*
CC(C)OC(=O)/C(C#N)=C/c1ccc(-c2ccc(SC(F)F)cc2)o1,-88*
CC(C)(C)c1ccc(C(=O)NCCC(=O)N2CCCC2)cc1,-105*
O=C(NC(=S)Nc1ccc2c(c1)OCO2)c1ccccc1,-199*
C/C(=N/NC(=O)c1ccco1)c1ccc(NC(=O)c2ccc(Br)o2)cc1,-82*
Cc1cccnc1NC(=O)Nc1ccccc1,-141*
C/C(=N/Nc1nc(-c2ccc(Cl)cc2)cs1)c1cccs1,-75*
Cc1ccc(-c2nc3ccccc3o2)cc1NC(=S)NC(=O)c1cc2ccccc2o1,-111*
Cn1nc(-c2ccc(Cl)cc2)c2cc(C(=O)NCCCN3CCOCC3)sc21,-134*
SMILES,aSyn UTR act
Cc1ccc(NCc2nc3ccccc3n2CCOc2ccccc2)cc1,-136*
COc1cc(/C=C/C(=O)NC(=O)c2ccccc2O)ccc1OC(C)=O,-161*
Cn1c(=NC(=O)COc2ccccc2)sc2cccc(F)c21,-150*
O=c1c2ccccc2ncn1CCOc1ccccc1[N+](=O)[O-],-63*
Cc1cccc(-c2ncc(S(=O)(=O)C(C)(C)C)c(N)n2)c1,-84*
COCCN(Cc1nc(-c2ccc(-c3ccccc3)cc2)oc1C)C(C)C,-215*
O=C(CNC(=S)NC(=O)C1CCCCC1)c1ccccc1,-126*
N#C/C(=C/c1cccs1)c1ccccn1,-117*
CCCc1nn(C)c(C(=O)Nc2ccccc2)c1Cl,-98*
CSc1ccc(/C=C/C(=O)c2c(O)cc(C)oc2=O)cc1,-117*
Nc1ccc(C#Cc2ccc3sc4ccccc4c(=O)c3c2)cc1,-190*
C/C(CC(=O)Nc1ccc2c(c1)OCCO2)=N\NC(=O)c1ccccn1,-143*
CC(=O)C1=NOC(CNc2ncc(C(F)(F)F)cc2Cl)C1 (stereo unspecified),-86*
Cc1ccc(C(=O)Nc2cccc3cccnc23)cc1Br,-178*
CN(C)CCn1c2ccccc2c2nc3ccc([N+](=O)[O-])cc3cc21,104
Cc1ccc(CNc2ccc(N3CCOCC3)cc2)s1,-86*
S=C1NC(c2ccccc2)=NCN1c1ccccc1,-66*
COc1cc(-c2ccc(NC(=O)NC3CC3)c(OC)c2)ccc1NC(=O)NC1CC1,-99*
CCN(CC)CCCNC(=O)CCC(=O)Nc1ccc2nc(N3CCC(C)CC3)cc(C)c2c1,-62*
C/C(CC(=O)Nc1ccc2c(c1)OCCO2)=N\NC(=O)C(=O)Nc1ccccc1C,-74*
Nc1ccc(N=Nc2ccccc2O)c(N)c1,-136*
COc1ccc(Cl)cc1Nc1nc(N)c2ccccc2n1,-103*
Cc1[nH]c2ccccc2c1C(=O)CSc1nc2ccccc2c(=O)n1CCCN1CCOCC1,-67*
C/C(=N\NC(N)=S)C1=CCC2C3CC[C@H]4CC(O)CC[C@]4(C)C3CC[C@]12C (stereo partly specified),-95*
COc1ccc2c(C)nc(Nc3nc(C)c(C)c(=O)[nH]3)nc2c1,103
SMILES,aSyn UTR act
CCCNC(=O)C1CC(=O)N(c2ccc(OCc3ccc(F)cc3)cc2)C1 (stereo unspecified),-92*
CCC(=O)Nc1cccc(NC(=S)NC(=O)c2ccccc2C)c1,-113*
Oc1c(CN2CCOCC2)cc(COCc2ccccc2)c2cccnc12,114
C/C(=N\Nc1ccccn1)c1ccc2c(c1)OCO2,-159*
O=C(CSCc1ccccc1)N1CCN(c2ccccc2)CC1,-103*
COc1cc(-c2nc(-c3ccc(Br)o3)no2)cc(OC)c1OC,-76*
CCCc1cc(-c2nc(N)ncc2-c2ccc3c(c2)OCCCO3)c(O)cc1OC,62
CC[n+]1c(/C=C/N(C)c2ccccc2)n(-c2ccccc2)c2ccc(-c3nc4ccccc4s3)cc21,120
COc1cccc2c1OC1(C)CC2NC(=O)N1c1cccc(C(=O)Nc2ccc3c(c2)OCCO3)c1 (stereo unspecified),-67*
COc1cccc(NC(=O)c2nnn(CCc3ccccc3)c2N)c1,-127*
Cc1ccc(-c2nnc(-c3ccccc3)o2)cc1,-77*
O=C(N/N=C/c1ccccc1[N+](=O)[O-])c1ccc(CN2CCOCC2)cc1,-83*
O=C(Nc1ccc2c(c1)nc1n2CCOC1)C1CCCCC1,-106*
Cc1c(/C=N\NC(=O)C2COc3ccccc3O2)c2ccccc2n1C (stereo unspecified),102
COc1ccc2nc(NC(=O)CSCC(=O)Nc3cc(C)on3)sc2c1,-101*
Fc1ccc(CSc2nc3ncccc3[nH]2)cc1,-105*
CCC(=O)Nc1ccc(-c2ccc(N3CCC(C)CC3)nn2)cc1,-96*
CCOC(=O)COc1cccc2c(=O)n(CC(=O)NCCc3ccccc3)ccc12,-73*
Cc1ccc(CNc2ccc(Cl)cc2[N+](=O)[O-])cc1,-76*
CCCCc1ccc(NC(=O)CC(C)(C)C)cc1,-159*
O=C(Nc1ccccc1)Nc1cccc(C(F)(F)F)c1,-73*
CCn1nnc(NC(=O)c2cccc(-c3cc4ccccc4oc3=O)c2)n1,-105*
S=C(NCCc1ccccn1)NC1CC2CCC1C2 (stereo unspecified),-62*
CCCOc1ncnc2c1[nH]c1ccc(OC)cc12,-130*
Cc1ccc(-c2csc(NC(=O)c3ccccc3F)c2C(=O)O)cc1,-102*
SMILES,aSyn UTR act
Clc1ccc2nc(N3CCCCC3)sc2c1,-148*
O=C(Nc1nccs1)c1cc([N+](=O)[O-])ccc1Cl,-68*
CC(=O)c1sc(NC(=O)c2ccc(F)c(F)c2)nc1C,-159*
CCC(=O)Oc1ccc(-c2cnc3ccccc3n2)cc1,-99*
CCOC(=O)c1cnc(SCc2ccc(C)cc2)nc1N,-179*
FC(F)(F)c1nc2ccccc2n2c(-c3ccc(Cl)cc3)nnc12,108
c1cc2cc(-c3c(-c4ccc5c(c4)OCO5)noc3-c3ccsc3)ccc2[nH]1,-81*
CCCOc1cccc(C(=O)NC(=S)Nc2ccc(N3CCN(C)CC3)cc2)c1,-69*
CCOC(=O)Cc1csc(NC(=O)c2sc3nc4c(C)cc(C)cc4cc3c2N)n1,-94*
CCn1nc(C(=O)Nc2ccc(C)c(C)c2)c(Cl)c1Cl,-91*
Cc1ccc2oc(=O)c(/C=C(\O)c3ccccc3)nc2c1,-79*
O=C(NCC1CCCO1)c1ccc([N+](=O)[O-])o1 (stereo unspecified),-90*
COc1ccc(/C=C2/C(=O)N(c3ccccc3)N=C2C)cc1,61
CCOc1cccc2c1OC(c1cc(OC)c(OC)c(OC)c1)N1N=C(c3ccc(C)o3)CC21 (stereo unspecified),-219*
O=C(NCC(c1cccs1)N1CCOCC1)c1ccc(Br)o1 (stereo unspecified),-71*
O=C(c1ccc(Br)cc1)C(CN1CCOCC1)c1ccccc1 (stereo unspecified),-152*
Cc1cccc(NC(=O)c2ccc(OC3CSC3)cc2)c1,-177*
Cc1ccc(C(=O)N/N=C2\SCC(=O)N2c2cc(C)ccc2C)cc1,-94*
CCC(=NCCc1c(C)[nH]c2ccc(C)cc12)C1=C(O)CC(c2ccccc2)CC1=O (stereo unspecified),104

# Screening data: PubChem, Broad Institute
